The structures appear in SMILES notation.

As usually defined, the Inhibition is the percentage by which the read-out fell short of the control.

The subject of one test is Plasmodium falciparum. The test is described as follows: GSK_TCMDC: Inhibition of Plasmodium falciparum 3D7 in whole red blood cells, using parasite LDH activity as an index of growth. Test compounds present at 2uM. The test is classed as functional.
In the case of `CCc1ccc(CN2CCC(CNC(=O)c3cc(-c4cccc(F)c4)cs3)C2)cc1.O=C(O)C(F)(F)F` (stereo not given), the Inhibition turned out to be 84%.

`Cc1cccc2nc(-c3ccc(-c4cccc(NC(=O)Nc5ccsc5)c4)cc3)[nH]c12` yielded an Inhibition of 100%. The same measure, in the same setting: for `Br.CC1(C)NC(N)=NC(=N)N1OCCSCCON1C(=N)N=C(N)NC1(C)C` the value was 95%. As for `COc1ccc2nccc(N3CCN(CCNCc4ccc5c(n4)NC(=O)CS5)CC3)c2c1.Cl`, the Inhibition was 97%. In the case of `COc1cc2c(cc1OC)CN(CCCCc1ccc(NC(=O)c3cc(Cl)cc(Cl)c3)cc1)CC2`, the Inhibition worked out at 95%. On to `O=C(NCCN1CCCC1)c1cc(-c2ccc(Cl)c(O)c2)c(-c2ccncc2)o1`, for which the Inhibition is listed as 92%. On the same count and under the same terms, next, `O=S(=O)(c1ccc(Cl)cc1Cl)N1CCCCC(c2ccc(C(F)(F)F)cc2)=N1`: 100%; `N#Cc1cccc(NC(=O)Nc2cccc(-c3cccc(-c4nc5cc(C(F)(F)F)ccc5[nH]4)c3)c2)c1`: 100%; `Br.Cc1cc(C)c(C)c(OCCCON2C(=N)N=C(N)NC2(C)C)c1C`: 94%. In turn, `CN(C)C(CNc1ncnc2cc(Cl)ccc12)Cc1ccccc1` (stereo not given) displayed an Inhibition of 96%. Take `COc1ccc(-n2ncc(C(=O)N3CCC4(C3)C(=O)N(c3ccccc3)c3ccccc34)c2C)cc1` (stereo not given): the Inhibition worked out at 88%. On the same count and under the same terms, for `CN1CCC(NCc2cccc(-c3cccc(-c4nc5cc(C(F)(F)F)ccc5[nH]4)c3)c2)CC1.O=C(O)C(F)(F)F` the value was 100%; for `CCOc1cc(C)ccc1C1CCN(CCCCNC(=O)c2ccc(-c3ccc(Cl)cn3)cc2)CC1.Cl`, 94%.

In turn, `CCn1c(Cc2ccccc2)nnc1Sc1ccc([N+](=O)[O-])c(C#N)c1` registered an Inhibition of 93%. On to `CN(CCNCc1ccc(-c2cccc(-c3nc4ccccc4[nH]3)c2)cc1)S(C)(=O)=O.O=C(O)C(F)(F)F`, for which the Inhibition was found to be 100%. In the case of `CCCC(C)NC[C@@H](O)[C@H](Cc1ccccc1)NC(=O)c1cc(NCC)cc(N2CCCCS2(=O)=O)c1.Cl` (stereo not given in full), the Inhibition was 100%. On the same count and under the same terms, next, `Cc1cc(Nc2ccncc2)n2nc(C)c(-c3ccc(Cl)cc3)c2n1`: 100%; `CCc1ccc(CN(CCCOc2cccc(CC(=O)NCc3c[nH]cn3)c2)Cc2ccc(-n3ccnc3)cc2)cc1`: 99%; `CN(C)CCN(C)Cc1ccc(-c2cccc(-c3nc4ccccc4[nH]3)c2)cc1.O=C(O)C(F)(F)F`: 100%.

In turn, `O=C(NCc1cccc(Br)c1)c1ccc(CNC2CCN(Cc3ccccc3)CC2)cc1.O=C(O)C(F)(F)F` gave an Inhibition of 100%.

With `COc1ccc(CNC2CCN(C)CC2)cc1-c1ccc(S(=O)(=O)NCc2ccccc2)s1.O=C(O)C(F)(F)F`, the Inhibition was found to be 100%.

As for `O=C(O)C(F)(F)F.c1cc(-c2ccc(CNCc3ccsc3)cc2)cc(-c2nc3ccccc3[nH]2)c1`, the Inhibition worked out at 100%. In the case of `CCOC(=O)/C(=N\OC(C(=O)OC(C)(C)C)c1ccccc1)c1csc(NC(c2ccccc2)(c2ccccc2)c2ccccc2)n1` (stereo not given), the Inhibition is on record as 89%. The molecule `CCCc1cc(N2CCC(c3ccccc3)(N3CCCCC3)CC2)nc(Nc2ccc(OC)cc2)n1` registered an Inhibition of 81%. `Cc1ccccc1Nc1nc(NCc2ccccc2)nc2ccccc12` showed an Inhibition of 88%.

A further test has as its system Plasmodium falciparum. The test is described as follows: GSK_TCMDC: Inhibition of Plasmodium falciparum Dd2 in whole red blood cells, using parasite LDH activity as an index of growth. Test compounds present at 2uM. It is filed as functional.
Turning to `COc1ccc(NCCCNc2ccnc3ccccc23)cc1`, the Inhibition was determined as 17%. `CC(C)(C)c1ccc(NC(=O)c2cccc(CN3CCCN(Cc4ccc(F)cc4)CC3)c2)cc1.O=C(O)C(F)(F)F` had an Inhibition of 2%. `CCCc1cc(Cc2cnc(N)nc2N)cc(CCC)c1OCCCCCC(=O)OCC` came in with an Inhibition of 0%. `CCc1cn(C)c2c(N3CCCC3=O)cc(C(=O)N[C@@H](Cc3ccccc3)[C@H](O)CNC(C)(C)CCCC(C)C)cc12` gave an Inhibition of 98%. In the case of `Cc1cccc2nc(-c3ccc(-c4cccc(NC(=O)Nc5cccc(C#N)c5)c4)cc3)[nH]c12`, the Inhibition is recorded as 86%. Turning to `CNC(=O)CNC(=O)COc1cccc2ccccc12`, the Inhibition is 0%. The molecule `N=C(N)NCCCN(Cc1ccccc1)c1ccc(Cl)cc1.O=S(=O)(O)O` returned an Inhibition of 98%. On the same count and under the same terms, for `O=C(Nc1cccc(CN2CCCN(CC3CCCCC3)CC2)c1)c1cc2ccccc2s1.O=C(O)C(F)(F)F` the value was 15%. `COc1cccc2c(C)cc(NCc3ccc(Cl)cc3)nc12`: the Inhibition came out at 5%. In the case of `COc1ccc(-c2cncc3ccc(C(=O)NCCCn4ccnc4)nc23)cc1`, the Inhibition was 99%.

The molecule `O=C(Nc1ccc(Cn2ncc(N3CCCNCC3)c(Cl)c2=O)cc1)Nc1cc(Cl)cc(Cl)c1.O=C(O)C(F)(F)F` had an Inhibition of 17%.

Turning to `Cl.O=C(Nc1cccc(Cl)c1)OC1CCCN2CCCCC12` (stereo not given), the Inhibition is 0%. In turn, `CC1(C)CN2CCCC2c2cc(NC(=O)/C=C/c3ccccc3Cl)ccc21.Cl` (stereo not given) had an Inhibition of 76%.

`Cc1cccc2nc(-c3cccc(-c4cccc(NC(=O)c5ccc(=O)[nH]n5)c4)c3)[nH]c12`: the Inhibition is recorded as 32%. Molecule `FC(F)(F)c1ccc2[nH]c(-c3ccc(-c4ccc(CNCC5CCCO5)cc4)cc3)nc2c1.O=C(O)C(F)(F)F` (stereo not given) returned an Inhibition of 100%.

`CCc1ccc(CN2CCC(CNC(=O)c3cc(-c4cccc(F)c4)cs3)C2)cc1.O=C(O)C(F)(F)F` (stereo not given): the Inhibition worked out at 4%. Consider `Cc1cccc2nc(-c3ccc(-c4cccc(NC(=O)Nc5ccsc5)c4)cc3)[nH]c12`, for which the Inhibition came out at 24%.

`Br.CC1(C)NC(N)=NC(=N)N1OCCSCCON1C(=N)N=C(N)NC1(C)C` showed an Inhibition of 81%. As to `COc1ccc2nccc(N3CCN(CCNCc4ccc5c(n4)NC(=O)CS5)CC3)c2c1.Cl`, the Inhibition is reported as 23%. In the case of `COc1cc2c(cc1OC)CN(CCCCc1ccc(NC(=O)c3cc(Cl)cc(Cl)c3)cc1)CC2`, the Inhibition was 4%. Turning to `O=C(NCCN1CCCC1)c1cc(-c2ccc(Cl)c(O)c2)c(-c2ccncc2)o1`, the Inhibition came out at 0%. The molecule `O=S(=O)(c1ccc(Cl)cc1Cl)N1CCCCC(c2ccc(C(F)(F)F)cc2)=N1` had an Inhibition of 99%. Turning to `N#Cc1cccc(NC(=O)Nc2cccc(-c3cccc(-c4nc5cc(C(F)(F)F)ccc5[nH]4)c3)c2)c1`, the Inhibition worked out at 99%.

Molecule `Br.Cc1cc(C)c(C)c(OCCCON2C(=N)N=C(N)NC2(C)C)c1C` had an Inhibition of 95%.

Molecule `CN(C)C(CNc1ncnc2cc(Cl)ccc12)Cc1ccccc1` (stereo not given) had an Inhibition of 88%. With `COc1ccc(-n2ncc(C(=O)N3CCC4(C3)C(=O)N(c3ccccc3)c3ccccc34)c2C)cc1` (stereo not given), the Inhibition was 91%. Consider `CN1CCC(NCc2cccc(-c3cccc(-c4nc5cc(C(F)(F)F)ccc5[nH]4)c3)c2)CC1.O=C(O)C(F)(F)F`, for which the Inhibition was determined as 100%. Molecule `CCOc1cc(C)ccc1C1CCN(CCCCNC(=O)c2ccc(-c3ccc(Cl)cn3)cc2)CC1.Cl` had an Inhibition of 8%. In the case of `CCn1c(Cc2ccccc2)nnc1Sc1ccc([N+](=O)[O-])c(C#N)c1`, the Inhibition is listed as 72%.

For `CN(CCNCc1ccc(-c2cccc(-c3nc4ccccc4[nH]3)c2)cc1)S(C)(=O)=O.O=C(O)C(F)(F)F`, the Inhibition is 29%. `CCCC(C)NC[C@@H](O)[C@H](Cc1ccccc1)NC(=O)c1cc(NCC)cc(N2CCCCS2(=O)=O)c1.Cl` (stereo not given in full) displayed an Inhibition of 98%. Molecule `Cc1cc(Nc2ccncc2)n2nc(C)c(-c3ccc(Cl)cc3)c2n1` had an Inhibition of 99%. As for `CCc1ccc(CN(CCCOc2cccc(CC(=O)NCc3c[nH]cn3)c2)Cc2ccc(-n3ccnc3)cc2)cc1`, the Inhibition is 28%.

Molecule `CN(C)CCN(C)Cc1ccc(-c2cccc(-c3nc4ccccc4[nH]3)c2)cc1.O=C(O)C(F)(F)F` showed an Inhibition of 78%. `O=C(NCc1cccc(Br)c1)c1ccc(CNC2CCN(Cc3ccccc3)CC2)cc1.O=C(O)C(F)(F)F` registered an Inhibition of 49%. `COc1ccc(CNC2CCN(C)CC2)cc1-c1ccc(S(=O)(=O)NCc2ccccc2)s1.O=C(O)C(F)(F)F` came in with an Inhibition of 100%. On the same count and under the same terms, next, `O=C(O)C(F)(F)F.c1cc(-c2ccc(CNCc3ccsc3)cc2)cc(-c2nc3ccccc3[nH]2)c1`: 82%; `CCOC(=O)/C(=N\OC(C(=O)OC(C)(C)C)c1ccccc1)c1csc(NC(c2ccccc2)(c2ccccc2)c2ccccc2)n1` (stereo not given): 68%; `CCCc1cc(N2CCC(c3ccccc3)(N3CCCCC3)CC2)nc(Nc2ccc(OC)cc2)n1`: 28%.

For `Cc1ccccc1Nc1nc(NCc2ccccc2)nc2ccccc12`, the Inhibition is 35%.

These data come from ChEMBL document CHEMBL1157539, “Thousands of chemical starting points for antimalarial lead identification” (Nature, 2010).
